# The supplement of paper PMC8728848
# This excerpt belongs to a sample that is enriched for the strongest signals.
# Legend:
# Assay in all cases: glycan array binding signal (z-score within array); higher = stronger binding
# Conditions in all cases: glycan notation: IUPAC condensed, linker removed
# [1] = molecular target: Fuc(a1-2)Gal
# Outline: (§1)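 The Consortium for Functional Glycomics database supplied 3228 glycan arrays, of which those lacking an available protein sequence were dropped. The binding signal, a within-array Z-score, was averaged across arrays of the same protein sequence and across linkers. Negative scores can be read as non-binding.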
# [2] = molecular target: Fuc(a1-2)Gal(b1-3)GlcNAc(b1-2)Man(a1-3)[Fuc(a1-2)Gal(b1-3)GlcNAc(b1-2)Man(a1-6)]Man(b1-4)GlcNAc(b1-4)GlcNAc
# Outline: as §1
# [3] = molecular target: Fuc(a1-2)Gal(b1-3)GlcNAc(b1-3)[Gal(b1-4)GlcNAc(b1-6)]Gal(b1-4)Glc
# Outline: as §1
# [4] = molecular target: Fuc(a1-2)Gal(b1-4)Fuc(a1-3)]GlcNAc(b1-2)Man(a1-3)[Fuc(a1-2)Gal(b1-4)[Fuc(a1-3)]GlcNAc(b1-2)Man(a1-6)]Man(b1-4)GlcNAc(b1-4)GlcNAc
# Outline: as §1
# [5] = molecular target: Fuc(a1-2)Gal(b1-4)GlcNAc
# Outline: as §1
# [6] = molecular target: Fuc(a1-2)[Gal(a1-3)]Gal
# Outline: as §1
# [7] = molecular target: Fuc(a1-2)[Gal(a1-3)]Gal(b1-4)GlcNAc(b1-2)Man
# Outline: as §1
# [8] = molecular target: Fuc(a1-2)[GalNAc(a1-3)]Gal(b1-3)GlcNAc(b1-3)GalNAc
# Outline: as §1
# [9] = molecular target: Fuc(a1-2)[GalNAc(a1-3)]Gal(b1-4)GlcNAc(b1-6)GalNAc
# Outline: as §1
# [10] = molecular target: Fuc(a1-2)[GalNAc(a1-3)]Gal(b1-4)[Fuc(a1-3)]GlcNAc
# Outline: as §1
# [11] = molecular target: Fuc(a1-2)[GalNAc(a1-3)]Gal(b1-4)[Fuc(a1-3)]GlcNAc(b1-3)GalNAc
# Outline: as §1
# [12] = molecular target: Fuc(a1-3)[Gal(b1-4)]GlcNAc(b1-2)Man
# Outline: as §1
# [13] = molecular target: Gal(a1-3)Gal(b1-4)[Fuc(a1-3)]GlcNAc(b1-2)Man(a1-3)[Gal(a1-3)Gal(b1-4)[Fuc(a1-3)]GlcNAc(b1-2)Man(a1-6)]Man(b1-4)GlcNAc(b1-4)GlcNAc
# Outline: as §1
# [14] = molecular target: Gal(a1-4)Gal(b1-3)GlcNAc(b1-2)Man(a1-3)[Gal(a1-4)Gal(b1-3)GlcNAc(b1-2)Man(a1-6)]Man(b1-4)GlcNAc(b1-4)GlcNAc
# Outline: as §1
# [15] = molecular target: Gal(b1-2)Gal
# Outline: as §1
# [16] = molecular target: Gal(b1-3)GalNAc
# Outline: as §1
# [17] = molecular target: Gal(b1-3)GlcNAc(b1-3)GalNAc
# Outline: as §1
# [18] = molecular target: Gal(b1-3)[Neu5Ac(b2-6)]GalNAc
# Outline: as §1
# [19] = molecular target: Gal(b1-4)GalNAc(a1-3)[Fuc(a1-2)]Gal(b1-4)GlcNAc
# Outline: as §1
# [20] = molecular target: Gal(b1-4)Glc6S
# Outline: as §1
# [21] = molecular target: Gal(b1-4)GlcNAc(b1-2)Man(a1-6)[GlcNAc(b1-2)Man(a1-3)]Man(b1-4)GlcNAc(b1-4)GlcNAc
# Outline: as §1
# [22] = molecular target: Gal(b1-4)GlcNAc(b1-2)[Gal(b1-4)GlcNAc(b1-6)]Man(a1-6)[Gal(b1-4)GlcNAc(b1-2)Man(a1-3)]Man(b1-4)GlcNAc(b1-4)GlcNAc
# Outline: as §1
# [23] = molecular target: Gal(b1-4)GlcNAc(b1-3)Gal(b1-4)GlcNAc(b1-2)Man(a1-3)[Gal(b1-4)GlcNAc(b1-3)Gal(b1-4)GlcNAc(b1-2)Man(a1-6)]Man(b1-4)GlcNAc(b1-4)GlcNAc
# Outline: as §1
# [24] = molecular target: Gal(b1-4)GlcNAc(b1-3)Gal(b1-4)GlcNAc(b1-2)[Gal(b1-4)GlcNAc(b1-3)Gal(b1-4)GlcNAc(b1-6)]Man(a1-6)[Gal(b1-4)GlcNAc(b1-3)Gal(b1-4)GlcNAc(b1-2)Man(a1-3)]Man(b1-4)GlcNAc(b1-4)GlcNAc
# Outline: as §1
# [25] = molecular target: Gal(b1-4)GlcNAc(b1-3)Gal(b1-4)GlcNAc(b1-3)Gal(b1-4)GlcNAc(b1-2)Man(a1-3)[Gal(b1-4)GlcNAc(b1-3)Gal(b1-4)GlcNAc(b1-3)Gal(b1-4)GlcNAc(b1-2)Man(a1-6)]Man(b1-4)GlcNAc(b1-4)[Fuc(a1-6)]GlcNAc
# Outline: as §1
# [26] = molecular target: Gal(b1-4)GlcNAc(b1-3)Gal(b1-4)GlcNAc(b1-3)Gal(b1-4)GlcNAc(b1-3)Gal(b1-4)GlcNAc(b1-2)[Gal(b1-4)GlcNAc(b1-3)Gal(b1-4)GlcNAc(b1-3)Gal(b1-4)GlcNAc(b1-3)Gal(b1-4)GlcNAc(b1-6)]Man(a1-6)[Gal(b1-4)GlcNAc(b1-3)Gal(b1-4)GlcNAc(b1-3)Gal(b1-4)GlcNAc(b1-3)Gal(b1-4)GlcNAc(b1-2)Man(a1-3)]Man(b1-4)GlcNAc(b1-4)[Fuc(a1-6)]GlcNAc
# Outline: as §1
# [27] = molecular target: Gal(b1-4)GlcNAc(b1-3)Gal(b1-4)GlcNAc(b1-3)[Gal(b1-4)GlcNAc(b1-3)Gal(b1-4)GlcNAc(b1-6)]GalNAc
# Outline: as §1
# [28] = molecular target: Gal(b1-4)GlcNAc(b1-6)GalNAc
# Outline: as §1
# [29] = molecular target: Gal(b1-4)GlcNAc(b1-6)[Gal(b1-3)]GalNAc
# Outline: as §1
# [30] = molecular target: Gal3S(b1-4)[Fuc(a1-3)]GlcNAc6S
# Outline: as §1
# [31] = molecular target: Gal6S(b1-4)GlcNAc
# Outline: as §1
# [32] = molecular target: GalNAc(a1-3)Gal
# Outline: as §1
binder,measurement,setting,value
Epa19 (Candida glabrata) (protein) MGSSHHHHHHSSGLVPRGSHMASSKDPTRFPIGCSPQVLKTQPGLAVKLYSYGHPVPGCSYITYQYPDFPRSGYKKERKLADITGVNGKIDIDLKPNDPCRVLTGHLPSNYNYPDTLTYTNFTMILYGYFQPKVTGYHTFNLEADDLLFMNLGAGNAFDCCKAESTLDNFGNYQSYSLWGSDYAKANITVFLVSGVYYPIRLFYVNRDNNAVIDFSFTTEFDKEKVHDFTSYFFSASDGEQCPGSV,glycan array binding signal (z-score),[1],-0.231
same,glycan array binding signal (z-score),[2],0.072
same,glycan array binding signal (z-score),[3],-0.333
same,glycan array binding signal (z-score),[4],2.57
same,glycan array binding signal (z-score),[5],-0.459
same,glycan array binding signal (z-score),[6],-0.947
same,glycan array binding signal (z-score),[7],0.045
same,glycan array binding signal (z-score),[8],2.07
same,glycan array binding signal (z-score),[9],0.209
same,glycan array binding signal (z-score),[10],-0.301
same,glycan array binding signal (z-score),[11],1.08
same,glycan array binding signal (z-score),[12],-0.217
same,glycan array binding signal (z-score),[13],2.47
same,glycan array binding signal (z-score),[14],-0.21
same,glycan array binding signal (z-score),[15],-0.099
same,glycan array binding signal (z-score),[16],-0.306
same,glycan array binding signal (z-score),[17],-0.204
same,glycan array binding signal (z-score),[18],2.39
same,glycan array binding signal (z-score),[19],-0.193
same,glycan array binding signal (z-score),[20],2.4
same,glycan array binding signal (z-score),[21],0.102
same,glycan array binding signal (z-score),[22],-1.26
same,glycan array binding signal (z-score),[23],2.29
same,glycan array binding signal (z-score),[24],0.736
same,glycan array binding signal (z-score),[25],0.256
same,glycan array binding signal (z-score),[26],0.024
same,glycan array binding signal (z-score),[27],1.4
same,glycan array binding signal (z-score),[28],-0.146
same,glycan array binding signal (z-score),[29],0.35
same,glycan array binding signal (z-score),[30],0.49
same,glycan array binding signal (z-score),[31],-0.372
same,glycan array binding signal (z-score),[32],-0.246
